Measured values published in PubChem BioAssay (NCATS).
“And” between values parts separate entries of the source, which are not always exact repeats. Equal values may be shown once. Records with an inconclusive call do not appear. The source made the active and inactive calls. Calls follow the shape of the dose curve; as a rule, active = well fitted curve in the direction sought with a large enough effect; inconclusive = small, poorly fitted or top-dose-only effect, or another doubt; inactive = no such curve, though single readings can be large; an effect the other way counts as inactive or inconclusive.

Test system: not listed separately
Test: qHTS Assay for Lipid Storage Modulators (AID 1519)
Details: Drosophila S3 cells, BODIPY lipid droplet/cell ratio, laser cytometry; measured here: cell count channel max response; cells loaded with oleic acid
How it was run: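 Cells seeded at 5,000 per well were treated with compounds over a concentration series and loaded with oleic acid (400 uM, as added). Lipid droplet fluorescence (488 nm excitation, 500-530 nm channel) was read by laser-scanning cytometry and normalized to 20 uM Triacsin C.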

Row | Compound | max response
1 | COc1cnc(NS(=O)(=O)c2ccc(N)cc2)nc1 | -12.6% and 15.3%
2 | CC(C)(Sc1cc(C(C)(C)C)c(O)c(C(C)(C)C)c1)Sc1cc(C(C)(C)C)c(O)c(C(C)(C)C)c1 | 2.96% and 13.3%
3 | CCCCCCNC(=O)n1cc(F)c(=O)[nH]c1=O | 11.2%
4 | NC(N)=NC(N)=NCCc1ccccc1 | 4.96%
5 | CCOC(=O)c1ccc(OC(=O)CCCCCN=C(N)N)cc1 | -14.4%
6 | COc1ccc(C(=O)CC(=O)c2ccc(C(C)(C)C)cc2)cc1 | -16.9%
7 | Cc1cc(NS(=O)(=O)c2ccc(N)cc2)no1 | 8.41% and 20.8%
8 | Nc1nc(N)c2nc(CNc3ccc(C(=O)NC(CCC(=O)O)C(=O)O)cc3)cnc2n1 (stereo unspecified) | 6.78% and -3.02%
9 | COc1ncnc(NS(=O)(=O)c2ccc(N)cc2)c1OC | -20.8%
10 | Cc1cccc(Nc2ccncc2S(=O)(=O)NC(=O)NC(C)C)c1 | -3.68% and 16.7%
11 | COc1cc(NS(=O)(=O)c2ccc(N)cc2)nc(OC)n1 | -11.2% and 9.08%
12 | CN(Cc1cc(Br)cc(Br)c1N)C1CCCCC1 | -7.97%
13 | N=C(N)c1ccc(OCCCCCOc2ccc(C(=N)N)cc2)cc1 | 3.1% and 6.27%
14 | COc1ccc2c(c1)c(CC(=O)OCC(=O)O)c(C)n2C(=O)c1ccc(Cl)cc1 | 9.96%
15 | CCn1cc(C(=O)O)c(=O)c2cc(F)c(N3CCNCC3)nc21 | 9.91% and 14.4%
16 | CC(=O)[C@H]1CC[C@H]2[C@@H]3CCC4=CC(=O)CC[C@]4(C)[C@H]3CC[C@]12C | -15.2%
17 | CCc1cc(C(N)=S)ccn1 | -9.37% and 8.92%
18 | NCCCC(O)(P(=O)(O)O)P(=O)(O)O | -1.05%
19 | NC(=O)c1cccc(N)c1 | 35.3%
20 | Cc1nnc(NS(=O)(=O)c2ccc(N)cc2)s1 | -3.37% and -1.8%
21 | COc1ccc2cc3[n+](cc2c1OC)CCc1cc2c(cc1-3)OCO2 | -13.6%
22 | O=C(O)c1cccnc1 | -11.4% and 15.3%
23 | COC(=O)Nc1nc2ccc(C(=O)c3ccccc3)cc2[nH]1 | -1.6%
24 | CCCc1cc(C(N)=S)ccn1 | 8.06%

Same assay, conditions: Drosophila S3 cells, BODIPY lipid droplet/cell ratio, laser cytometry; measured here: lipid channel max response; cells loaded with oleic acid

Row | Compound | max response
25 | COc1cnc(NS(=O)(=O)c2ccc(N)cc2)nc1 | -11.3% and 19.8%
26 | CC(C)(Sc1cc(C(C)(C)C)c(O)c(C(C)(C)C)c1)Sc1cc(C(C)(C)C)c(O)c(C(C)(C)C)c1 | 1.97% and 25.1%
27 | CCCCCCNC(=O)n1cc(F)c(=O)[nH]c1=O | 19.7%
28 | NC(N)=NC(N)=NCCc1ccccc1 | 5.89%
29 | CCOC(=O)c1ccc(OC(=O)CCCCCN=C(N)N)cc1 | -13.1%
30 | COc1ccc(C(=O)CC(=O)c2ccc(C(C)(C)C)cc2)cc1 | -13.6%
31 | Cc1cc(NS(=O)(=O)c2ccc(N)cc2)no1 | 8.63% and 34.6%
32 | Nc1nc(N)c2nc(CNc3ccc(C(=O)NC(CCC(=O)O)C(=O)O)cc3)cnc2n1 (stereo unspecified) | 18.5% and 0.109%
33 | COc1ncnc(NS(=O)(=O)c2ccc(N)cc2)c1OC | -23.2%
34 | Cc1cccc(Nc2ccncc2S(=O)(=O)NC(=O)NC(C)C)c1 | -4.97% and 28.2%
35 | COc1cc(NS(=O)(=O)c2ccc(N)cc2)nc(OC)n1 | -12.8% and 25.1%
36 | CN(Cc1cc(Br)cc(Br)c1N)C1CCCCC1 | -15.4%
37 | N=C(N)c1ccc(OCCCCCOc2ccc(C(=N)N)cc2)cc1 | -0.0009% and 12.3%
38 | COc1ccc2c(c1)c(CC(=O)OCC(=O)O)c(C)n2C(=O)c1ccc(Cl)cc1 | 10.1%
39 | CCn1cc(C(=O)O)c(=O)c2cc(F)c(N3CCNCC3)nc21 | 12.7% and 27.2%
40 | CC(=O)[C@H]1CC[C@H]2[C@@H]3CCC4=CC(=O)CC[C@]4(C)[C@H]3CC[C@]12C | -13.1%
41 | CCc1cc(C(N)=S)ccn1 | -12.5% and 21.6%
42 | NCCCC(O)(P(=O)(O)O)P(=O)(O)O | 16.4%
43 | NC(=O)c1cccc(N)c1 | 59.1%
44 | Cc1nnc(NS(=O)(=O)c2ccc(N)cc2)s1 | -7.15% and 7.76%
45 | COc1ccc2cc3[n+](cc2c1OC)CCc1cc2c(cc1-3)OCO2 | -12.8%
46 | O=C(O)c1cccnc1 | -16.2% and 21.7%
47 | COC(=O)Nc1nc2ccc(C(=O)c3ccccc3)cc2[nH]1 | -17.4%
48 | CCCc1cc(C(N)=S)ccn1 | 15.8%

Target: DNA repair nuclease/redox regulator APEX1 (Homo sapiens) (UniProt P27695)
Sequence (P27695 whole entry, looked up): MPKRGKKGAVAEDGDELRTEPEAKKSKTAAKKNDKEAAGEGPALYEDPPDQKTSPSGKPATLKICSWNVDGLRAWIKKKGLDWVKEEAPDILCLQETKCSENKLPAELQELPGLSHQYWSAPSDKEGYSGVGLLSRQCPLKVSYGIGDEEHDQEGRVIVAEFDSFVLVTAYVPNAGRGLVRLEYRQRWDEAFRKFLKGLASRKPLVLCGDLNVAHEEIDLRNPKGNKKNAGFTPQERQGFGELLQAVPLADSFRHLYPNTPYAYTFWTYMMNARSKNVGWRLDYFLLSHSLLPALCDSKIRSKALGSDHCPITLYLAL
Test: qHTS Validation Assay for Inhibitors of the Human Apurinic/apyrimidinic Endonuclease 1 (APE1) (AID 1705;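 also: TAMRA fluorescence gain over two minutes as APE1 cuts a quenched THF abasic duplex; % is scaled to controls: 0 for no effect and ±100 for the full control effect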)
Details: purified APE1 endonuclease activity, fluorescence, titration; series mostly up to 57.1 µM
How it was run: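 Fluorogenic double-stranded THF abasic-site substrate (5'-TAMRA/3'-BHQ-2), 50 nM final. Enzyme preincubated with compound 15 min at room temperature, then substrate added. Kinetic fluorescence (ex 525/em 598 nm) read three times at 60 s intervals; activity taken as third-minus-first read difference.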

Row | Compound | outcome
49 | CC(=O)[C@H]1CC[C@H]2[C@@H]3CCC4=CC(=O)CC[C@]4(C)[C@H]3CC[C@]12C | inactive
50 | COc1cc2ncnc(Nc3cccc(Cl)c3)c2cc1OC | inactive
51 | NC(=O)c1cccc(N)c1 | inactive
52 | Cc1ccc(S(=O)(=O)N[C@@H](Cc2ccccc2)C(=O)CCl)cc1 | inactive
53 | CC(C)(C)NC(=O)[C@H]1CC[C@H]2[C@@H]3CC[C@H]4NC(=O)C=C[C@]4(C)[C@H]3CC[C@]12C | inactive

Target: Endonuclease 4 (Escherichia coli (strain K12)) (UniProt P0A6C1)
Test: Counterscreen for APE1 Inhibitors: qHTS Validation Assay for Inhibitors of Endonuclease IV (AID 1708); also: % is scaled to controls: 0 for no effect and ±100 for the full control effect
Details: E. coli endonuclease IV, DNA cleavage fluorescence; series mostly up to 57.1 µM
How it was run: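 qHTS concentration-response format; LOPAC1280 tested under APE1-screen conditions. 2 nM enzyme, 15 min compound preincubation at RT, then 50 nM TAMRA/BHQ-2 abasic substrate; kinetic fluorescence read, three reads at 60 s intervals.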

Row | Compound | outcome
54 | CC(=O)[C@H]1CC[C@H]2[C@@H]3CCC4=CC(=O)CC[C@]4(C)[C@H]3CC[C@]12C | inactive
55 | COc1cc2ncnc(Nc3cccc(Cl)c3)c2cc1OC | inactive
56 | NC(=O)c1cccc(N)c1 | inactive
57 | CC(C)(C)NC(=O)[C@H]1CC[C@H]2[C@@H]3CC[C@H]4NC(=O)C=C[C@]4(C)[C@H]3CC[C@]12C | inactive

Test system: not listed separately
Test: qHTS for differential inhibitors of proliferation of Plasmodium falciparum line 7G8 (AID 1815);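 also: parasite growth measured after three days of incubation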; also: potency is read from the fitted curve at half-maximal effect
Details: Plasmodium falciparum 7G8 proliferation inhibition; series mostly up to 28.7 µM

Row | Compound | Potency
58 | Nc1nc(N)c2nc(CNc3ccc(C(=O)NC(CCC(=O)O)C(=O)O)cc3)cnc2n1 (stereo unspecified) | inactive
59 | COc1cc2ncnc(Nc3cccc(Cl)c3)c2cc1OC | 8.91 µM (active)
60 | NC(=O)c1cccc(N)c1 | inactive
61 | CC(C)(C)NC(=O)[C@H]1CC[C@H]2[C@@H]3CC[C@H]4NC(=O)C=C[C@]4(C)[C@H]3CC[C@]12C | 10 µM (active)
